In PubChem BioAssay (EPA / NIEHS):
Inconclusive results are not listed. A structure can be active in one record and inactive in another. Calls of active or inactive are those of the source. Rule for the calls, unless noted: active = hit-call score of the fitted dose curve at least 0.9, where 1 is the maximum; inactive = score below 0.9.

Key:
[1] = CCTE_Harrill_HTTr_Viability_MCF7: CCTE's 6-hour Cell Viability Assessment for the High-Throughput Transcriptomics (HTTr) Platform, in MCF-7 cells cultured in DMEM + 10% fetal bovine serum, Harrill Lab (AID 2284010)
Procedure, shortened: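 Eight-point concentration series, six-hour exposure. Propidium iodide exclusion imaged to assess membrane integrity as a cytotoxicity readout; bidirectional fitting was done with DMSO as negative control and activity baseline.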

[2] = CCTE_Shafer_MEA_acute_spike_number: CCTE's Neural Acute Assay for Total Number of Spikes, Shafer Lab (AID 2284008);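 for AC50: curve fitted for decrease in spike count so AC50 reflects inhibitors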
Procedure, shortened: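 Primary rat cortical neurons on 16-electrode MEA wells; on DIV 13 or 15, 40-min baseline then 40-min recording with compound (0.03-40 uM) at 37 C. Spikes detected at 8x rms noise; percent change versus baseline, DMSO as negative control.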

[3] = CCTE_Shafer_MEA_acute_firing_rate_mean: CCTE's Neural Acute Assay for Mean Firing Rate, Shafer Lab (AID 2284009);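 note: analyzed for loss of signal so actives lower firing rate relative to DMSO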
Procedure, shortened: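 Primary rat cortical neurons on 16-electrode MEA wells were exposed on DIV 13 or 15 to compound (0.03-40 uM). Spike counts per recording time, averaged over electrodes, were compared between 40-min baseline and 40-min post-exposure recordings as percent change.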

[4] = CCTE_Harrill_HTTr_Apoptosis_MCF7: CCTE's 6-hour Apoptosis Assessment for the High-Throughput Transcriptomics (HTTr) Platform, in MCF-7 cells cultured in DMEM + 10% fetal bovine serum, Harrill Lab (AID 2284011)
Procedure, shortened: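 MCF-7 cells in DMEM + 10% fetal bovine serum were exposed to chemicals for 6 hours over an eight-point dilution series. Caspase-3/7 activation was imaged by high content imaging with CellEvent Caspase 3/7 Green; bidirectional fitting used DMSO as baseline.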

[5] = CCTE_Shafer_MEA_acute_burst_duration_mean: CCTE's Neural Acute Assay for Mean Burst Duration, Shafer Lab (AID 2284014);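 note: hits are decreases in mean burst duration relative to DMSO controls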
Procedure, shortened: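 Mean burst duration was compared between a 40 min baseline and a 40 min recording in the presence of compound (0.03-40 uM, 37 C), giving percent change per well. Cultures were rat cortical neurons at DIV 13 or 15; wells needed ≥10 active electrodes.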

[6] = CCTE_Shafer_MEA_acute_per_burst_spike_number_mean: CCTE's Neural Acute Assay for Average Number of Spikes Per Burst, Shafer Lab (AID 2284015);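 note: hits are decreases in mean spikes per burst versus baseline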
Procedure, shortened: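 Primary rat cortical neurons on 48-well MEA plates, treated on DIV 13 or 15 at 0.03-40 uM. Spontaneous activity recorded 40 min before and 40 min after compound at 37 C; percent change in mean spikes per single-electrode burst per well, fitted in the loss direction versus DMSO.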

[7] = CCTE_Shafer_MEA_acute_interburst_interval_mean: CCTE's Neural Acute Assay for Mean Interburst Interval, Shafer Lab (AID 2284016);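 note: percent change of mean interburst interval versus each well's own pre-dose baseline; curves fitted for decrease in interburst interval relative to DMSO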
Procedure, shortened: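 Primary rat cortical neurons on 16-electrode MEA wells were recorded 40 min at baseline on DIV 13 or 15, then 40 min after compound (0.03-40 uM), at 37 C. Value is percent change in mean interburst interval per well, DMSO as negative control.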

[8] = CCTE_Shafer_MEA_acute_burst_percentage_mean: CCTE's Neural Acute Assay for Percentage of Spikes in a Burst, Shafer Lab (AID 2284017);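 for AC50: curve fitted for loss of signal so potency reflects decreased burst percentage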
Procedure, shortened: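 Primary rat cortical neurons on 16-electrode MEA wells; 40 min baseline recorded at DIV 13 or 15, then 40 min after compound (0.03-40 uM) at 37 C. Well-mean fraction of spikes in single-electrode bursts; percent change from baseline, DMSO as negative control.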

[9] = CCTE_Shafer_MEA_acute_burst_percentage_std: CCTE's Neural Acute Assay for Standard Deviation of Burst Percentage, Shafer Lab (AID 2284018);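 note: fitted in the negative direction so actives lower burst percentage SD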
Procedure, shortened: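 Value is percent change from baseline in the across-electrode SD of spikes-in-bursts percentage, wells with >/= 10 active electrodes. Acute 40-min exposure to 0.03-40 uM on DIV 13 or 15 rat cortical cultures, recorded at 37 C after 40-min baseline.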

[10] = CCTE_Shafer_MEA_acute_per_network_burst_spike_number_mean: CCTE's Neural Acute Assay for Average Number of Spikes in a Network Burst, Shafer Lab (AID 2284019);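 for AC50: curve fitted for loss of signal so actives reduce spikes per network burst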
Procedure, shortened: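 Percent change from baseline in mean spikes per network burst, spikes detected at 8x rms noise. Each compound at 0.03-40 uM in at least three wells of rat cortical cultures, recorded 40 min before and 40 min during exposure.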

[11] = CCTE_Shafer_MEA_acute_per_network_burst_spike_number_std: CCTE's Neural Acute Assay for Standard Deviation of Number of Spikes in a Network Burst, Shafer Lab (AID 2284020);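 note: fitted for decrease in spike-number SD versus DMSO so actives lower it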
Procedure, shortened: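 Endpoint: percent change from 40 min baseline in standard deviation of spikes per network burst, after 40 min compound exposure (0.03-40 uM, 37 C). Cortical rat neurons on MEA at DIV 13 or 15; spikes detected at 8x rms noise, 300-5000 Hz band-pass.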

[12] = CCTE_Shafer_MEA_acute_per_network_burst_electrodes_number_mean: CCTE's Neural Acute Assay for Mean Number of Electrodes in a Network Burst, Shafer Lab (AID 2284021);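 note: curves fitted for decreases only so hits reduce electrodes per burst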
Procedure, shortened: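 Rat primary cortical neurons on 16-electrode MEA wells were recorded 40 min at baseline on DIV 13 or 15, then 40 min after compound (0.03-40 uM), at 37 C. Value is percent change per well, fitted in loss direction versus DMSO.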

[13] = CCTE_Shafer_MEA_acute_network_burst_percentage: CCTE's Neural Acute Assay for Percentage of Network Bursts, Shafer Lab (AID 2284022);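 note: curves fitted for loss so actives lower network burst percentage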
Procedure, shortened: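 Primary rat cortical neurons on 16-electrode MEA wells, treated on DIV 13 or 15 with compound (0.03-40 uM); 40-min baseline and 40-min post-exposure recordings at 37 C. Value is percent change in spikes within network bursts versus baseline, DMSO negative control.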

[14] = CCTE_Shafer_MEA_acute_cross_correlation_HWHM: CCTE's Neural Acute Assay for Cross Correlation at Half Width at Half Maximum, Shafer Lab (AID 2284026);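 note: percent change per well from pre-dose baseline in spike cross-correlogram half width; hits are a decrease in cross-correlogram half width relative to DMSO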
Procedure, shortened: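 Primary rat cortical neurons on 16-electrode MEA wells; 40-min baseline on DIV 13 or 15, then 40-min recording with compound (0.03-40 uM) at 37 C. HWHM of spike cross-correlogram expressed as percent change from baseline per well, DMSO reference.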

[15] = CCTE_Shafer_MEA_acute_synchrony_index: CCTE's Neural Acute Assay for Synchrony, Shafer Lab (AID 2284027);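 note: network synchrony index of spontaneous spiking in primary rat cortical neurons on MEAs; fitted for loss of signal so actives lower synchrony relative to DMSO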
Procedure, shortened: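 Acute exposure of rat primary cortical neurons (DIV 13 or 15) at 0.03-40 uM. Synchrony index, 40 min before vs after, as % change relative to DMSO control.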

[16] = target: Nucleoli Translocation, AR (gene 367) (UniProt P10275); assay: UPITT_HCI_U2OS_AR_TIF2_Nucleoli_Antagonist: University of Pittsburgh U2OS Androgen Receptor-Transcriptional Intermediary Factor 2 (AR-TIF2) Antagonism High Content Imaging Assay for Nucleoli Translocation (AID 2283997; active = hit-call score of the fitted dose curve at least 0.9, where 1 is the maximum)
Chain of Nucleoli Translocation, AR (gene 367) (P10275 whole entry, looked up, the tested form may be a part): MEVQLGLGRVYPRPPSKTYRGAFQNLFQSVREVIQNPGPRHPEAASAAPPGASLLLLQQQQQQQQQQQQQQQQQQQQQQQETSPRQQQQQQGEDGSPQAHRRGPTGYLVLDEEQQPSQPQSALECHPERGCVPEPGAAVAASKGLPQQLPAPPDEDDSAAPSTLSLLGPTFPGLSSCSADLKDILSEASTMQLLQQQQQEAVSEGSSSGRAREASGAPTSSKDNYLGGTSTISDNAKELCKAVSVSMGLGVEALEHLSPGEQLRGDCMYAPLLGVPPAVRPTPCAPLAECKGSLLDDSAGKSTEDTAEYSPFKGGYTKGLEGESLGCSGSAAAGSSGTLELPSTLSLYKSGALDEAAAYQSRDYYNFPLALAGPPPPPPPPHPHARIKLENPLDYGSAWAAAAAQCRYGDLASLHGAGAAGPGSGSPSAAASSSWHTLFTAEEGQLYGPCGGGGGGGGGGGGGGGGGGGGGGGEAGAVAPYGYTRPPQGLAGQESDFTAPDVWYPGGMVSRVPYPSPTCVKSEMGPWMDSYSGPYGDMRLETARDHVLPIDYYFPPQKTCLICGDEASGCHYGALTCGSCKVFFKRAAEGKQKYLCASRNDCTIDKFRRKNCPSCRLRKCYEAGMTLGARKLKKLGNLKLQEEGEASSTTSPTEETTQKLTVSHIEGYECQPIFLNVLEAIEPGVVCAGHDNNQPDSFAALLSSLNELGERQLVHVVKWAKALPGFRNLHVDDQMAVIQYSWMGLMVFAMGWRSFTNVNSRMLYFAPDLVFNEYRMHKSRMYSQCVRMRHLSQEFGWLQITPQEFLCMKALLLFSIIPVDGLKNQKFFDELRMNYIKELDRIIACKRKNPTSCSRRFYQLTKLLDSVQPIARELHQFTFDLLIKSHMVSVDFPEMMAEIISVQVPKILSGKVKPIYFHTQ
Procedure, shortened: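 Antagonism is read as loss of nucleolar AR-RFP signal relative to DHT, imaged in U2OS cells also carrying GFP-TIF2. Compounds screened at 20 uM final, 0.2% DMSO; primary actives retested in triplicate.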

[17] = target: Nucleoli Translocation, AR (gene 367) (UniProt P10275); assay: UPITT_HCI_U2OS_AR_TIF2_Nucleoli_Agonist: University of Pittsburgh U2OS Androgen Receptor-Transcriptional Intermediary Factor 2 (AR-TIF2) Agonism High Content Imaging Assay for Nucleoli Translocation (AID 2283998; active = hit-call score of the fitted dose curve at least 0.9, where 1 is the maximum)
Procedure, shortened: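 Cells express human AR fused to red fluorescent protein and TIF2 fused to GFP. Red fluorescence in the nucleolar region was quantified by high-content imaging and fitted as gain-of-signal against a DMSO baseline. Compounds were tested at 0.195 to 50 uM final (0.5% DMSO).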

[18] = target: Ratio of Nucleoli Translocation and Cytoplasm, AR (gene 367) (UniProt P10275); assay: UPITT_HCI_U2OS_AR_TIF2_Nucleoli_Cytoplasm_Ratio_Antagonist: University of Pittsburgh U2OS Androgen Receptor-Transcriptional Intermediary Factor 2 (AR-TIF2) Antagonism High Content Imaging Assay for Ratio of Nucleoli Translocation and Cytoplasm (AID 2283999; active = hit-call score of the fitted dose curve at least 0.9, where 1 is the maximum;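 note: antagonists lower the DHT-driven ratio of nucleolar to cytoplasmic red signal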)
Chain of Ratio of Nucleoli Translocation and Cytoplasm, AR (gene 367) (P10275 whole entry, looked up): as the sequence (P10275 whole entry, looked up, the tested form may be a part) above
Procedure, shortened: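 This antagonist-mode endpoint tracks AR-RFP localisation, the nucleolus-to-cytoplasm intensity ratio, in TIF2-GFP-coexpressing U2OS cells. DMSO stays at or below 0.5%; testing spans 20 uM single-dose and 0.195–50 uM series, with DHT setting the activity baseline.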

[19] = target: Ratio of Nucleoli Translocation and Cytoplasm, AR (gene 367) (UniProt P10275); assay: UPITT_HCI_U2OS_AR_TIF2_Nucleoli_Cytoplasm_Ratio_Agonist: University of Pittsburgh U2OS Androgen Receptor-Transcriptional Intermediary Factor 2 (AR-TIF2) Agonism High Content Imaging Assay for Ratio of Nucleoli Translocation and Cytoplasm (AID 2284000; active = hit-call score of the fitted dose curve at least 0.9, where 1 is the maximum;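 note: hits raise the red nucleolar to cytoplasm ratio above vehicle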)
Procedure, shortened: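 Compounds tested at 20 uM final in primary screen (0.2% DMSO) and 0.195-50 uM final in dose-response (0.5% DMSO). Imaging of human U2OS cells bearing RFP-AR and GFP-TIF2; endpoint is nucleoli/cytoplasm red signal ratio, positive direction relative to DMSO.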

[20] = CCTE_Harrill_HTTr_CellCount_MCF7: CCTE's Cell Proliferation Assessment for the High-Throughput Transcriptomics (HTTr) Platform, Harrill Lab (AID 2284012; active = hit-call score of the fitted dose curve at least 0.9, where 1 is the maximum;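 note: count of Hoechst-stained nuclei per well by high-content imaging in MCF-7 cells; cells exposed to compound for six hours; intended direction is loss of nuclei count meaning fewer cells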)
Procedure, shortened: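 For this full-screen endpoint, MCF-7 cultures received eight compound dilutions for six hours. Well nuclei counts from Hoechst imaging were analyzed relative to DMSO.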

Measured: AC50

Cc1cccc(Nc2ccccc2C(=O)O)c1C
inactive: [1]

CCCCCCCCC=O
not listed: [16] | [17] | [18] | [19] | [20]
inactive: all other assays above

OC[C@H]1O[C@H](O[C@]2(CCl)O[C@H](CCl)[C@@H](O)[C@@H]2O)[C@H](O)[C@@H](O)[C@H]1Cl
not listed: [1] | [4] | [16] | [17] | [18] | [19] | [20]
inactive: all other assays above

c1ccc2c(c1)c1cccc3ccc4cccc2c4c31
inactive: [16] | [17] | [18] | [19] | [1] | [4] | [20]

Nc1cc([N+](=O)[O-])ccc1O
active: [2] 2.98 µM | [6] 25.1 µM | [8] 23.7 µM | [10] 0.0403 µM | [11] 0.226 µM | [13] 15 µM | [14] 24.4 µM | [15] 22.6 µM
inactive: [3] | [5] | [7] | [9] | [12]

Cc1ccc(C(=O)c2cc(O)c(O)c([N+](=O)[O-])c2)cc1
inactive: [1]

CCC/C=C/C=O
inactive: [16] | [17] | [18] | [19]

CCCCC(CC)COC(=O)/C=C\C(=O)OCC(CC)CCCC (centres undefined)
inactive: [16] | [17] | [18] | [19] | [1] | [20]

N#Cc1ccc(CC(=NNC(=O)Nc2ccc(OC(F)(F)F)cc2)c2cccc(C(F)(F)F)c2)cc1
inactive: [1]

C[Si](O[Si](C)(C)C)O[Si](C)(C)C
inactive: [16]

CCCCCCCCCCCCCCCC(=O)OC[C@H](O)[C@H]1OC(=O)C(O)=C1O
inactive: [16] | [17] | [18] | [19]

CC[Si](OC(C)=O)(OC(C)=O)OC(C)=O
not listed: [1] | [4] | [16] | [17] | [18] | [19] | [20]
inactive: all other assays above

OC1OC[C@@H](O)[C@H](O)[C@H]1O (some centres undefined)
active: [9] 1.21 µM
not listed: [1] | [4] | [16] | [17] | [18] | [19] | [20]
inactive: all other assays above

CCCCCCCCCCCCOCCO
inactive: [1]

CC(C)(COC(=O)c1ccccc1)COC(=O)c1ccccc1
not listed: [1] | [4] | [16] | [17] | [18] | [19] | [20]
inactive: all other assays above

c1ccc2sc(SN(C3CCCCC3)C3CCCCC3)nc2c1
inactive: [1]

CC(CCO)CCc1ccccc1 (centres undefined)
inactive: [1]

CC(=O)OCCC(C)CC(C)(C)C (centres undefined)
not listed: [1] | [4] | [16] | [17] | [18] | [19] | [20]
inactive: all other assays above

BrC1CCC(Br)C(Br)CCC(Br)C(Br)CCC1Br (centres undefined)
active: [16] 43.5 µM
inactive: [17] | [18] | [19] | [1] | [4] | [20]

O=Nc1ccc(Nc2ccccc2)cc1
active: [16] 2.56 µM | [18] 2.51 µM
inactive: [17] | [19] | [1]

COc1cc(C=O)ccc1OC(=O)C(C)C
active: [10] 3.8 µM | [11] 3.76 µM
not listed: [16] | [17] | [18] | [19]
inactive: all other assays above

CCCCCCCCCCCCCOS(=O)(=O)O
inactive: [16] | [19]

NCCNCCN
not listed: [1] | [4] | [16] | [17] | [18] | [19] | [20]
inactive: all other assays above

c1ccc2[nH]ccc2c1
active: [4] 55.3 µM
inactive: [16] | [17] | [18] | [19] | [1] | [4] | [20]

CC(=O)[C@H]1CC[C@H]2[C@@H]3CC=C4C[C@@H](O)CC[C@]4(C)[C@H]3CC[C@]12C
inactive: [1] | [5] | [6] | [7] | [9] | [11] | [12] | [14]
active: [2] 0.0079 µM | [3] 0.00537 µM | [8] 2.98 µM | [10] 15 µM | [13] 0.0267 µM | [15] 0.00409 µM

C=C[Si](OCC)(OCC)OCC
not listed: [1] | [4] | [16] | [17] | [18] | [19] | [20]
inactive: all other assays above
